Results as given in PubChem BioAssay (NCI).
Compounds without any hit were thinned out: in the full panel of roughly 79,000, 15% have a hit. The source made the active and inactive calls. Cut-off read from the data, not from the text of the source: active = growth inhibition above about 70%; inactive = the rest.

Tests used:
[1] = NCI Yeast Anticancer Drug Screen. Data for the rad50 strain (AID 155);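 note: 0% = growth of vehicle-only cultures of the same strain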; conditions: S. cerevisiae rad50 strain growth inhibition; at 50.0 µM; active compounds read high
Summary of the method: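 Vehicle-treated cultures provide the reference for the growth inhibition reported for compound-exposed, repair-deficient yeast.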

[2] = NCI Yeast Anticancer Drug Screen. Data for the mec2-1 strain (AID 157); conditions: S. cerevisiae mec2-1 strain, at 50.0 µM, active compounds read high
Summary of the method: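 Strain: mec2-1 (DNA repair/cell cycle alteration). Compound exposure, then growth measured; inhibition expressed relative to vehicle.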

[3] = NCI Yeast Anticancer Drug Screen. Data for the sgs1 mgt1 strain (AID 161);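 note: 0% = growth of cultures given vehicle only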; conditions: S. cerevisiae sgs1 mgt1 strain, at 50.0 µM, active compounds read high
Summary of the method: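 Test agents were incubated with a DNA-repair-mutant yeast strain. Growth was then read and compared against vehicle-treated controls.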

[4] = NCI Yeast Anticancer Drug Screen. Data for the cln2 rad14 strain (AID 165);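 note: 0% = growth equal to vehicle treated cultures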; conditions: S. cerevisiae cln2 rad14 strain, at 50.0 µM, active compounds read high
Summary of the method: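 Compounds are applied to the cln2 rad14 yeast strain, and growth is then compared with that of vehicle-treated cultures to give inhibition.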

[5] = NCI Yeast Anticancer Drug Screen. Data for the bub3 strain (AID 167); conditions: S. cerevisiae bub3 mutant strain, at 50.0 µM, active compounds read high
Summary of the method: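 Mutant yeast screening strain plus compound; vehicle-treated cultures serve as the 0% inhibition reference.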

[6] = NCI Yeast Anticancer Drug Screen. Data for the mlh1 rad18 strain (AID 175); conditions: S. cerevisiae mlh1 rad18 strain growth inhibition; at 50.0 µM; active compounds read high
Summary of the method: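 Read-out is yeast growth inhibition, calculated against vehicle-only controls. The compound was applied to a strain engineered with DNA damage repair alterations.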

Measured: growth inhibition

CCOC(=O)C1(O)c2ccccc2NC(=S)N1CC(Br)CBr (stereo unspecified)
inactive: [1] 19.9% | [2] -60.3% | [3] 15.8% | [4] -7.6% | [5] 2.35% | [6] 32.6%

O=C1CCCC(=O)N1CCCO
inactive: [1] 10.1% | [2] -6.4% | [3] -24.2% | [4] -91% | [5] -6.4% | [6] 6.5%

O=C(CN1C(=O)c2cccc3c(Br)ccc(c23)C1=O)c1ccc(Cl)cc1
inactive: [1] -14.2% | [2] -12.7% | [3] 5.85% | [4] 5% | [5] 6.8% | [6] 13.6%

N#CC1(Nc2ccc(-c3ccc(NC4(C#N)CCCC4)cc3)cc2)CCCC1
inactive: [1] 40.8% | [2] -16.4% | [3] -36.5% | [4] -40.9% | [5] -2.55% | [6] 21.1%

COc1ccn(C2OC(=O)C(C)(C)C2=O)c(=O)n1 (stereo unspecified)
inactive: [1] -0.4% | [2] -15.4% | [3] 0.55% | [4] -1.2% | [5] -9.4% | [6] -12.6%

O=S(=O)(Cc1ccccc1)CC(Br)CBr (stereo unspecified)
active: [1] 82.9% | [2] 97.2% | [3] 96.1% | [5] 95.2% | [6] 97.2%
inactive: [4] 27.4%

Cc1c(N=Nc2cccc(Cl)c2Cl)c(-c2ccccc2)nn1C(=S)S
inactive: [1] 53.8% | [2] 42.6% | [3] 55.9% | [4] 35.6% | [5] 24.6% | [6] 28.2%

Cc1ccc2c(c1)C(=O)/C(=N/Nc1ccc(Cl)cc1)CCO2
inactive: [1] 7.65% | [2] -16.1% | [3] 6.2% | [4] -2% | [5] 6.8% | [6] 4.65%

OC1=CC(C2CCCCC2)CC(O)=C1 (stereo unspecified)
inactive: [1] 2.95% | [2] -0.65% | [3] -4.75% | [4] -7.9% | [5] -59.5% | [6] -17.1%

O=C(O)C1CC=CCC1c1c2ccc(=O)cc-2oc2cc(O)ccc12 (stereo unspecified)
inactive: [1] 48.5% | [2] 27.8% | [3] 15.8% | [4] -5.25% | [5] 32.9% | [6] 13.6%

CC/C(=N\N=C(/CC)c1cccs1)c1cccs1
inactive: [1] 25.5% | [2] -6.4% | [3] -10.7% | [4] 3.35% | [5] 13.1% | [6] -3.75%

COc1ccc(NC(=O)Nc2ccc(NC(C)=O)cc2)c(OC)c1
inactive: [1] -6% | [2] -18.2% | [3] 14.5% | [4] 7.65% | [5] 17.1% | [6] 10.7%

Cn1nnc2c(C(N)=O)ncn2c1=O
inactive: [1] -11.4% | [2] -18.5% | [3] -28.5% | [4] -25.2% | [5] -26.6% | [6] -77%

COC(=O)CCS(=O)(=O)Cc1ccccc1
inactive: [1] 0.95% | [2] -1.3% | [3] -6.95% | [4] -7.9% | [5] -1.65% | [6] -0.5%

COCCCCCC(=O)OC
inactive: [1] 5.05% | [2] 17.1% | [3] 6.4% | [4] 4.5% | [5] -7% | [6] 0.5%

O=C(O)c1ccccc1Nc1ccccc1
inactive: [1] 5.75% | [2] -22.1% | [3] 3.8% | [4] -22.4% | [5] -0.75% | [6] -10%

CC(=O)OCC1Cn2c(c(-c3ccccc3)c(=O)[nH]c2=S)O1 (stereo unspecified)
inactive: [1] -9.15% | [2] 14.5% | [3] 5.95% | [4] -1.95% | [5] -6.35% | [6] 8.25%

Cc1ccnc(C2=C(O)c3ccccc3C2=O)c1
inactive: [1] 20% | [2] 0.1% | [3] -9.75% | [4] 1.15% | [5] -2.8% | [6] 12.8%

Cc1nc(Cl)c2cnccn12
inactive: [1] -4.2% | [2] -1.85% | [3] 7.8% | [4] -37.5% | [5] -1.25% | [6] 0.2%

O=[N+]([O-])c1nc(-[n+]2ccccc2)[n-]c1Br
inactive: [1] 4.65% | [2] -1.05% | [3] -1.9% | [4] -49.9% | [5] 4.1% | [6] 8.8%

CCOC(=O)C(N=Cc1ccc([N+](=O)[O-])cc1)C(O)c1ccc([N+](=O)[O-])cc1 (stereo unspecified)
inactive: [1] 9.55% | [2] 5.15% | [3] 1.8% | [4] 14.9% | [5] 2.2% | [6] 7.75%

Cc1cc(C(O)CNCCn2cnc3c2c(=O)n(C)c(=O)n3C)ccc1O (stereo unspecified)
inactive: [1] 38.8% | [2] -1.95% | [3] 19.4% | [4] 25.1% | [5] -4.95% | [6] 12.3%

CCOC(=O)c1cc2c(OC)cc(OC)cc2oc1=O
inactive: [1] 21.8% | [2] 2.6% | [3] 25.1% | [4] 32.8% | [5] 28.9% | [6] 2.55%

CC1CCOC(c2ccc(C(C)C)cc2)O1 (stereo unspecified)
inactive: [1] 8.4% | [2] -2.4% | [3] 2.9% | [4] -9.9% | [5] 9.45% | [6] -0.15%

CSc1nc(NC(=O)O)c(N(C(C)=O)C(=O)O)c(=O)n1C
inactive: [1] -15.3% | [2] 0.6% | [3] 4.55% | [4] 19.7% | [5] -9.35% | [6] -13.5%

CC(C)(CS(C)(=O)=O)C(=O)O
inactive: [1] 2.5% | [2] -18.9% | [3] 3.05% | [4] -7.55% | [5] -2.05% | [6] 4.65%

Cc1cc(=O)oc2cc(OCc3ccccc3)cc(O)c12
inactive: [1] 22.8% | [2] 4.2% | [3] 21.8% | [4] -3.3% | [5] 6.45% | [6] 12.8%

Cc1ccc(-c2cc(=O)c(=O)[nH][nH]2)cc1
inactive: [1] -12.5% | [2] 22.1% | [3] -11.6% | [4] 4.85% | [5] -13.7% | [6] 27.2%

Cc1ccc(C(C)C)cc1O
inactive: [1] 17.6% | [2] 9.5% | [3] 19.1% | [4] 27% | [5] 13.7% | [6] 32.4%

Cc1nc(=S)c2[nH]c(=S)[nH]c2[nH]1
inactive: [1] -2.7% | [2] -16.1% | [3] -3.8% | [4] -18.8% | [5] -1.9% | [6] -8.2%

Cc1cc(OCCCC(=O)O)ccc1Cl
inactive: [1] 51.8% | [2] 30.7% | [3] 54.1% | [4] 34.9% | [5] 49.1% | [6] 52.1%

CC(=O)OC1CC(OC(C)=O)C(OC(C)=O)CC1OC(C)=O (stereo unspecified)
inactive: [1] 7.95% | [2] -5.15% | [3] -9.45% | [4] -18.2% | [5] 1.05% | [6] 12.6%

CCn1c(=O)c2[nH]c(Cl)nc2n(CC(C)Cl)c1=O (stereo unspecified)
inactive: [1] 19.1% | [2] -5% | [3] 6.15% | [4] 17.8% | [5] 5.35% | [6] 19.1%

CCC1OC(=O)C(CC)OC1=O (stereo unspecified)
inactive: [1] -5.75% | [2] -20.2% | [3] -25.6% | [4] -2.05% | [5] -28.9% | [6] -24.4%

COc1ccc2c(c1)c1c3c(ccc4ncn2c43)N(CCN(C)C)CCN=1
inactive: [1] -27.1% | [2] -26.1% | [3] -9.25% | [4] -6.3% | [5] 1.4% | [6] -37.6%

CN(C)CC1CCCCCCC1=O (stereo unspecified)
inactive: [1] -6.45% | [2] 12.7% | [3] -8.55% | [4] -8.1% | [5] -8.85% | [6] 12.8%

CCCCC1=CC1(C#N)[N+](=O)[O-] (stereo unspecified)
inactive: [1] 33.4% | [2] 11.5% | [3] 20.5% | [4] 21.6% | [5] 17.3% | [6] 27.8%

CC(=O)OC1CC2CCCCC2CC1[N+](C)(C)C (stereo unspecified)
inactive: [1] 2.25% | [2] 7.3% | [3] 13.8% | [4] -1.15% | [5] 3.3% | [6] -35.8%

CCCCCNC(=O)c1cccc(C)c1
inactive: [1] -11.1% | [2] -13.2% | [3] -7.65% | [4] -13.6% | [5] -25.4% | [6] -1.2%

O=c1[nH]c(C(Cl)(Cl)Cl)nc2ccc(Cl)cc12
inactive: [1] -0.3% | [2] 8.6% | [3] -1.95% | [4] 11.8% | [5] -10.1% | [6] -12.1%

CC(C)(C)CC(C)(C)c1cc2c(O)c(c1)Cc1cc(C(C)(C)CC(C)(C)C)cc(c1O)Cc1cc(C(C)(C)CC(C)(C)C)cc(c1O)Cc1cc(C(C)(C)CC(C)(C)C)cc(c1O)Cc1cc(C(C)(C)CC(C)(C)C)cc(c1O)C2
inactive: [1] 20.5% | [2] 33.4% | [3] 8.75% | [4] 31.4% | [5] 6.3% | [6] 24.2%
